Experimental data reported in PubChem BioAssay (NCATS).
Records with an inconclusive call do not appear. Activity calls are given as the source filed them. Calls come from the whole dose curve; as a rule, active = well fitted curve in the direction sought with a large enough effect; inconclusive = small, poorly fitted or top-dose-only effect, or another doubt; inactive = no such curve, though single readings can be large; an effect the other way counts as inactive or inconclusive.

Assays:
[1] = target: Glutathione peroxidase 1 (Homo sapiens) (UniProt P07203); experiment: Primary qHTS Assay for Inhibitors of Recombinant Selenoprotein Glutathione Peroxidase 1 (GPX1) (AID 1845191); note: nearly all actives have a fitted effect of over 65% in size; for activity, negative = inhibition: % is set by controls: 0 for no effect and ±100 for the full control effect
Glutathione peroxidase 1 (Homo sapiens), sequence (P07203 whole entry, looked up): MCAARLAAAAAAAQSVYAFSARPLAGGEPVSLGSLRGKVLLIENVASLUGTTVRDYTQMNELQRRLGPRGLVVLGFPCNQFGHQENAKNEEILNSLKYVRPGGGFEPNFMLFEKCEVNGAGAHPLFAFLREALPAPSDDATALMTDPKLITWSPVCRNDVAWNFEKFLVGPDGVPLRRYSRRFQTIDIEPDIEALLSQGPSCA
In short: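 Recombinant GPX1 (10 nM final) was preincubated with compound for 30 min at room temperature, then reacted with 1 mM GSH, 0.5 mM CHP, 0.5 mM NADPH and 100 nM glutathione reductase; NADPH fluorescence (340/450 nm) was read at 0 and 15 min.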

[2] = target: Phospholipid hydroperoxide glutathione peroxidase GPX4 (Homo sapiens) (UniProt P36969); experiment: Primary qHTS Assay for Inhibitors of Recombinant Selenoprotein Glutathione Peroxidase 4 (GPX4) (AID 1845192); note: nearly all actives have a fitted effect of over 65% in size; note: potency is the fitted concentration of half-maximal effect
Phospholipid hydroperoxide glutathione peroxidase GPX4 (Homo sapiens), sequence (P36969 whole entry, looked up): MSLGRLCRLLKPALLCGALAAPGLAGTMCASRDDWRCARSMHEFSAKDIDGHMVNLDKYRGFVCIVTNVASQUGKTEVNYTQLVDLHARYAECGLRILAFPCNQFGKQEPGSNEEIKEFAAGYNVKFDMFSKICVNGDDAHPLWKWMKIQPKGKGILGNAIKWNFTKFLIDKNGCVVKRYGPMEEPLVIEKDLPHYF
In short: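 GR-coupled readout: 100 nM GR, 1 mM GSH, 0.5 mM NADPH; NADPH fluorescence (ex 340/em 450 nm) read at t=0 and after 15 min RT. GPX4 200 nM, preincubated 30 min with compound; substrate 0.5 mM CHP.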

[3] = target: Luciferin 4-monooxygenase (Photinus pyralis) (UniProt P08659); experiment: Primary firefly luciferase (FLuc) qHTS assay for identification of artifact compounds. (AID 1845220); note: nearly all actives have a fitted effect of over 60% in size; note: potency is the fitted concentration of half-maximal effect
In short: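 Reaction readout was CCD-imaged luminescence, taken 5 min after adding 10 nM purified firefly enzyme to compound-treated wells holding 10 uM luciferin and ATP in pH 7.6 buffer.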

[4] = system: Nanoluciferase (engineered Oplophorus gracilirostris luciferase); experiment: Primary Nanoluciferase (NLuc) qHTS assay for identification of artifact compounds. (AID 1845222); note: potency is the fitted concentration of half-maximal effect;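 for activity, negative = inhibition: NLuc secreted into diluted conditioned medium of S16 cells; series mostly up to about 54 µM; 0% = DMSO and -100% = no enzyme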
In short: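 Concentration-response data were obtained by luminescence after 5 min with Nano-Glo substrate at 1:100. The enzyme was diluted S16 NLuc-expressing cell medium, preincubated with compound for 15 min at RT. Curves were fitted with a 4-parameter Hill model.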

[5] = Primary redox qHTS assay for identification of artifact compounds. (AID 1845223); note: potency is the fitted concentration of half-maximal effect
In short: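 Amplex Red (25 uM) and HRP (250 mU/mL) in HBSS, with compounds for 15 min, then 250 uM DTT for 30 min, room temperature, dark. Fluorescence 525/598 nm read; normalized to DMSO and 10 uM DA3003; Hill fit.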

Cn1c(CO)c(-c2ccccc2)c2cc([N+](=O)[O-])ccc21
inactive: Potency [1] | Potency [2] | Potency [3] | Potency [4] | Potency [5]

COc1cc2c(c(OC)c1CC=C(C)C)C[C@H](c1ccc(O)c(CC=C(C)C)c1O)CO2
inactive: Potency [1] | Potency [2] | Potency [3] | Potency [4] | Potency [5]

N#Cc1cc(-c2ccnc(Nc3ccc(N4CCOCC4)cc3)n2)ccc1OC1CCOCC1
inactive: Potency [1] | Potency [2] | Potency [3] | Potency [4] | Potency [5]

C=C(C(=O)OC[C@H]1O[C@@H](OC(=O)/C=C/c2ccccc2)[C@H](O)[C@@H](O)[C@@H]1O)C(O)CO (stereo not given in full)
inactive: Potency [1] | Potency [2] | Potency [3] | Potency [4] | Potency [5]

O=C(NS(=O)(=O)c1ccc(Br)s1)c1ccc(Cl)cc1Cl
inactive: Potency [1] | Potency [2] | Potency [3] | Potency [5]
active: Potency [4] 6.75 µM

Cc1cc2c(N3CCCC3)nc(N3CCCC3)nc2n1C
active: Potency [5] 0.844 µM
inactive: Potency [1] | Potency [2] | Potency [3] | Potency [4]

CC1(C(=O)Nc2ccc(F)nc2)CCCN1c1nc(Nc2cc(C3CC3)[nH]n2)c2cccn2n1 (stereo not given)
inactive: Potency [1] | Potency [2] | Potency [3] | Potency [4] | Potency [5]

OC1CCC(Nc2nc(-c3ccccc3)nc3[nH]ccc23)CC1 (stereo not given)
inactive: Potency [1] | Potency [2] | Potency [3] | Potency [4] | Potency [5]

C/C1=C\CCC2=CC(OC2=O)C(C)(C)/C=C/C1=O (stereo not given)
inactive: Potency [1] | Potency [2] | Potency [3] | Potency [4] | Potency [5]

N#CSc1cc(SC#N)c(N)nc1N
active: Potency [5] 5.05 µM
inactive: Potency [1] | Potency [2] | outcome [3] inactive [at 11.6 µM] | activity, negative = inhibition [4] -17.4% [at 11.6 µM]

Cc1c(NC(=O)c2cc3c(s2)CCCC3)cccc1-c1cn(C)c(=O)c(Nc2ccc(C3C(=O)N(C)CCN3C)cc2)n1 (stereo not given)
inactive: Potency [1] | Potency [2] | Potency [4] | Potency [5]
active: Potency [3] 4.78 µM

CN1CCN(c2ccc(Nc3cc(-c4cccc(-n5ccc6cc(C7CC7)cc(F)c6c5=O)c4CO)cn(C)c3=O)nc2)CC1
inactive: Potency [1] | Potency [2] | Potency [3] | Potency [4] | Potency [5]

COc1cc2c(cc1OC(C)C)[C@H](c1ccc(Cl)cc1)N(c1ccc(N(C)CC3CCC(N4CCN(C)C(=O)C4)CC3)cc1)C(=O)C2 (stereo not given in full)
inactive: Potency [1] | Potency [2] | Potency [3] | Potency [4] | Potency [5]

CC(=O)O[C@]1(C(C)=O)CC[C@H]2[C@@H]3CCC4=CC(=O)CCC4=C3[C@@H](c3ccc(N(C)C)cc3)C[C@@]21C
inactive: Potency [1] | Potency [2] | Potency [3] | Potency [4] | Potency [5]

CCC(C)/C=C(C)/C=C/C1=CC2=C(Cl)C(=O)C(C)(OC(C)=O)C(=O)C2(O)C(OC)O1 (stereo not given)
inactive: Potency [1] | Potency [2] | Potency [3] | Potency [4] | Potency [5]

COc1ccc(C2Oc3c(OC)cc(CCCO)cc3C2COC2OC(CO)C(O)C(O)C2O)cc1OC (stereo not given)
inactive: Potency [1] | Potency [2] | Potency [3] | Potency [4] | Potency [5]

Cc1cc(C)c(S(=O)(=O)n2cc(C)cc2C)c(C)c1
inactive: Potency [1] | Potency [2] | Potency [3] | Potency [4] | Potency [5]

COc1ccc2c(c1)C(C(=O)N(Cc1ccc(N(C)C)cc1)c1ccc(C(C)C)cc1)CCC2 (stereo not given)
inactive: Potency [1] | Potency [2] | Potency [3] | Potency [4] | Potency [5]

CN1CCN(C2=Nc3ccccc3Nc3ccc(OS(=O)(=O)C(F)(F)F)cc32)CC1
inactive: Potency [1] | Potency [2] | Potency [3] | Potency [4] | Potency [5]

CCCc1cc(C)[nH]c(=O)c1CNC(=O)c1cc(-c2ccc(N3CCN(C(C)C)CC3)nc2)cc2c1cnn2C(C)C
inactive: Potency [1] | Potency [2] | Potency [3] | Potency [4] | Potency [5]

COc1cc2nc(N3CCN(C(=O)c4ccco4)C4CCCCC43)nc(N)c2cc1OC (stereo not given)
active: Potency [2] 22.7 µM
inactive: Potency [1] | Potency [3] | Potency [4] | Potency [5]

CC1(C)CC[C@]2(C(=O)O)CC[C@]3(C)C(=CCC4[C@@]5(C)C[C@@H](O)[C@H](O)C(CO)(CO)C5CC[C@]43C)C2[C@@H]1O (stereo not given in full)
inactive: Potency [1] | Potency [2] | Potency [3] | Potency [4] | Potency [5]

CC1CCCC(O)CC(=O)c2c(O)cc(O)cc2CC(=O)O1 (stereo not given)
inactive: Potency [1] | Potency [2] | Potency [3] | Potency [4] | Potency [5]

COC(=O)c1sccc1S(=O)(=O)Nc1ccc(Nc2ccccc2)cc1OC
inactive: Potency [1] | Potency [2] | Potency [3] | Potency [4] | Potency [5]

CN1CCN(C2=Nc3ccccc3Nc3ccc(Cl)cc32)CC1
inactive: Potency [1] | Potency [2] | Potency [3] | Potency [4] | Potency [5]

CC[C@@H](C)[C@@H]1OC2(C=C[C@H]1C)C[C@@H]1C[C@H](C/C=C(\C)[C@H](O[C@H]3C[C@H](OC)[C@H](O[C@H]4C[C@H](OC)[C@H](NC(C)=O)[C@H](C)O4)[C@H](C)O3)[C@H](C)/C=C/C=C3\CO[C@H]4[C@H](O)C(C)=C[C@@H](C(=O)O1)[C@@]34O)O2 (stereo not given in full)
inactive: Potency [1] | Potency [2] | Potency [3] | Potency [4] | Potency [5]

O=C1NC(=O)C(c2cnc3ccccn23)=C1c1cn2c3c(cc(F)cc13)CN(C(=O)N1CCCCC1)CC2
inactive: Potency [1] | Potency [2] | Potency [3] | Potency [4] | Potency [5]
